Potency and affinity values are given separately. Inconclusive results are not listed. Calls of active or inactive are those of the source. Unless noted, no rule for the calls is given here.
Columns and labels:
[1] = inhibitors of PAX8-driven TPO luciferase reporter, dose response, RMG-I cells, cherry-pick (AID 687027;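 active = every replicate test run called active, with the signal dropping as expected and potency within twice the top valid dose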); conditions: RMG-I TPO-Luc reporter, SteadyGlo luminescence, 24 h; series mostly up to 35 µM
[2] = cytotoxicity in PAX8-dependent RMG-1 cells, dose response, cell-based, cherry-pick (AID 687029;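 active = signal drop whose fitted half-maximal concentration is at most twice the top valid dose, in every test run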;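 also: cells exposed to compound for 96 hours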); conditions: RMG-1 viability, CellTiterGlo ATP luminescence, 96 h; series mostly up to 35 µM
[3] = non-specific cell cytotoxicity, dose response, cytotoxicity control for PAX8 inhibitor project, plate reader, dry powder samples (AID 743021); conditions: cell line, non-specific cytotoxicity counter-screen; series mostly up to 35 µM
[4] = inhibitors of CMV-promoter luciferase reporter, dose response, counter-screen for Pax8 inhibitor project, cell-based, HEK293, luminescence, dry powder (AID 743020;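 active = signal-lowering compounds whose fitted half-maximal concentration is at or below twice the top tested dose in every run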;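 also: HEK293 cells stably expressing the CMV luciferase reporter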); conditions: SteadyGlo luminescence, 24 h; series mostly up to 35 µM
[5] = IOSE-T80 ovarian epithelial cell cytotoxicity, dose response, cytotoxicity control for PAX8 inhibitor project, plate reader, dry powder samples (AID 743045); conditions: IOSE-T80 ovarian epithelial cells; series mostly up to 35 µM;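 also: 0% = neutral control median and -100% = positive control median; more negative values mean more cell killing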
[6] = A2780 ovarian cancer cell cytotoxicity, dose response, cytotoxicity control, plate reader, dry powder samples (AID 743046); conditions: series mostly up to 35 µM;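 also: 0% = neutral control wells and -100% = cytotoxic reference compound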
[7] = IGROV1 ovarian cancer cell cytotoxicity, dose response, PAX8 inhibitor project, plate reader, dry powder samples (AID 743043); conditions: series mostly up to 35 µM;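 also: more negative means fewer viable cells or more cytotoxicity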
[8] = NIH:OVCAR-3 ovarian cancer cell cytotoxicity, dose response, PAX8 inhibitor project, plate reader, dry powder samples (AID 743044); conditions: NIH:OVCAR-3 ovarian cancer cell viability; max activity: at 35 µM, active compounds read low unless noted; series mostly up to 50 µM
[9] = cytotoxicity in OVCAR8 ovarian cancer cells, dose response, PAX8 project, cell-based, plate reader, dry powder samples (AID 743197); conditions: series mostly up to 35 µM
[10] = cytotoxicity in IOSE-T80 ovarian epithelial cells, dose response, selectivity assay for PAX8 inhibitor project, cell-based, cherry-pick (AID 687032;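 active = fitted half-maximal concentration for viability loss no higher than twice the top valid dose, in every repeat run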;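 also: cells exposed to compound for 96 h before reading; 0% = neutral control wells and -100% = 2 µM mitoxantrone kill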); conditions: CellTiterGlo ATP luminescence, 96 h; series mostly up to 35 µM

Cc1ccc(/C=C/C(=O)N2CCN(c3cccc(C(F)(F)F)c3)CC2)cc1
inactive: outcome [1] | outcome [2] | outcome [3]

C[C@@H]1CN([C@@H](C)CO)C(=O)CCCn2nncc2CO[C@H]1CN(C)S(=O)(=O)c1ccc(Cl)cc1
inactive: outcome [1] | outcome [2] | outcome [3]

O=[N+]([O-])c1cc(-c2nnc(-c3ccccc3)o2)ccc1Oc1ccc(Cl)cc1
inactive: outcome [1] | outcome [2] | outcome [3]

Cc1ccc(-c2ccc([C@@H]3[C@H](CO)N4CCCCN(C(=O)Nc5cccc(F)c5)C[C@@H]34)cc2)cc1
inactive: outcome [1] | outcome [2] | outcome [4] | outcome [3] | outcome [5] | outcome [6]

CCCCCC(=O)N/N=C(\C)c1ccc(N2CCCCC2)cc1
inactive: outcome [1] | outcome [2] | outcome [3]

CO[C@@H]1CN(C)C(=O)c2cc(NC(=O)c3nc4ccccc4s3)ccc2OC[C@H](C)NC[C@H]1C
inactive: outcome [1] | outcome [2] | outcome [4] | outcome [3] | outcome [7] | max activity [8] -38.8% [at 30 µM, active compounds read low] | outcome [5] | outcome [9]

COc1ccc(C(=O)N/N=C/c2ccc(OC(=O)c3cccs3)cc2)cc1
inactive: outcome [1] | outcome [2] | outcome [3]

COc1ccc(-n2nc([N+](=O)[O-])c(=NCc3cccnc3)n2O)cc1
inactive: outcome [1] | outcome [2] | outcome [4] | outcome [3]

CN(C)CC#Cc1ccc([C@@H]2[C@H](CO)N3CCCCN(C(=O)Nc4ccc(F)cc4)C[C@@H]23)cc1
inactive: outcome [1] | outcome [2] | outcome [4] | outcome [3] | outcome [7] | max activity [8] 29.4% [at 0.26 µM, active compounds read low] | outcome [5] | outcome [6] | outcome [9]

CC(C)(C)OC(=O)[C@H](Cc1ccccc1)NC(=O)c1nc[nH]c1C(=O)N[C@@H](Cc1ccccc1)C(=O)OC(C)(C)C
inactive: activity change, negative = inhibition [1] -24.7% [at 8 µM] | outcome [2] | outcome [3]

O=C(NNC(=O)c1cccc2ccccc12)c1cccc(F)c1
inactive: outcome [1] | outcome [2] | outcome [4] | outcome [3]

OCC1CCCN(C(=S)Nc2ccc(OC(F)F)cc2)C1 (configuration not stated)
inactive: outcome [1] | outcome [2] | outcome [3]

Cc1ccc2nc(-c3ccc(NC(=S)NC4CC(C)(C)NC(C)(C)C4)cc3)sc2c1
inactive: outcome [1] | outcome [2] | outcome [3]

O=C(Cc1cccs1)N/N=C/C=C/c1ccccc1
inactive: outcome [1] | outcome [2] | outcome [4] | outcome [3]

O=C(/C=C/c1ccc(Cl)cc1Cl)N1CCN(c2ccccc2[N+](=O)[O-])CC1
inactive: outcome [1] | outcome [2] | outcome [4] | outcome [3]

COc1ccc(NC(=O)c2nn(C34CC5CC(CC(C5)C3)C4)cc2[N+](=O)[O-])cc1
inactive: outcome [1] | outcome [2] | outcome [4] | outcome [3]

CCCNC(=O)COC(=O)/C=C/c1ccco1
inactive: outcome [1] | outcome [2] | outcome [3]

Oc1ccc(F)c2cccnc12
inactive: outcome [1] | outcome [10] | outcome [4] | outcome [3]

Cc1cc(C)c2c(c1)/C(=N/NC(=O)c1cc(C)oc1C)CCC2
inactive: outcome [1] | outcome [2] | outcome [3]

O=C(Cc1nnc(NC(=O)c2ccccc2)s1)N/N=C/c1ccco1
inactive: outcome [1] | outcome [2] | outcome [4] | outcome [3]

O=C(Cc1ccccc1)c1ccccc1C(=O)N1CCCCC1
inactive: outcome [1] | outcome [2] | outcome [4] | outcome [3]

Cc1nnc(N/N=C/c2cccc(C(F)(F)F)c2)n1N
inactive: outcome [1] | outcome [2] | outcome [3]

Cc1cc(OCCCn2cnc3ccccc3c2=O)ccc1[N+](=O)[O-]
inactive: outcome [1] | outcome [2] | outcome [4] | outcome [3]

COc1ccc2c(c1)OC/C(=C/c1cccs1)C2=O
inactive: outcome [1] | outcome [2] | outcome [3]

O=C(O)C1C=CC(C(=O)O)c2ccccc21 (configuration not stated)
inactive: outcome [1] | outcome [2] | outcome [4] | outcome [3]

O=[N+]([O-])c1cccc(-c2nnc(-c3ccc4c(c3)OCO4)o2)c1
inactive: outcome [1] | outcome [2] | outcome [4] | outcome [3]

Cc1cc([N+](=O)[O-])nn1CCCC(=O)Nc1sc2c(c1C(N)=O)CCC(C)C2 (configuration not stated)
inactive: outcome [1] | outcome [2] | outcome [3]

O=C(NCc1ccc(F)cc1)C1(c2cccs2)CCOCC1
inactive: outcome [1] | outcome [2] | outcome [3]

C[C@H](CO)N1C[C@H](C)[C@@H](CN(C)C(=O)Nc2ccnc(N3CCOCC3)c2)OCc2cnnn2CCCC1=O
inactive: outcome [1] | outcome [2] | outcome [4] | outcome [3] | outcome [7] | max activity [8] 8.36% [at 0.26 µM, active compounds read low] | outcome [5] | outcome [9]

CC(=O)C1=C(O)C(=O)N(CCc2ccccc2)C1c1ccccc1[N+](=O)[O-] (configuration not stated)
inactive: outcome [1] | outcome [2] | outcome [3]

COc1ccc(C(=O)NC(=S)NNC(=O)COc2ccccc2)cc1
inactive: outcome [1] | outcome [2] | outcome [3]

O=C(NCC1CCCO1)C(=O)NCC(c1ccco1)N1CCN(c2ccccc2)CC1 (configuration not stated)
inactive: outcome [1] | outcome [2] | outcome [4] | outcome [3]

CCN1CCN(c2nc(-c3cccs3)nc3ccccc23)CC1
inactive: outcome [1] | activity change, negative = inhibition [2] 16.7% [at 8 µM] | outcome [3]

CCCNC(=O)COc1nc2ccccc2nc1N1CCOCC1
inactive: outcome [1] | outcome [4] | outcome [3]

COc1cccc(CC(=O)Nc2nc3c(s2)C(=O)CC(C)(C)C3)c1
inactive: outcome [1] | outcome [4]

CC1CN(CC(O)COC(c2ccccc2)c2ccccc2)CC(C)O1 (configuration not stated)
inactive: outcome [1] | outcome [4] | outcome [3]

CCOc1ccc(C(=O)O/N=C(\N)c2ccccn2)cc1
inactive: outcome [2]

COc1ccc(/C=c2/sc3n(c2=O)C(c2ccccc2OC)C2=C(N=3)c3ccccc3CC2)cc1O (configuration not stated)
inactive: outcome [2]

Nc1nc(=S)c2ncn([C@@H]3O[C@H](CO)[C@@H](O)[C@H]3O)c2[nH]1
inactive: outcome [2]

COc1cccc(S(=O)(=O)NCC(=O)Nc2ccc(C(C)(C)C)cc2)c1
inactive: outcome [1] | outcome [10] | outcome [3]

CN(C)CCNC(=O)c1cc2c(s1)-c1ccc(Cl)cc1SC2
inactive: outcome [2]

C[C@@H]1CN([C@@H](C)CO)C(=O)Cc2cc(NS(=O)(=O)c3ccc(Cl)cc3)ccc2O[C@H]1CN(C)Cc1ccc(C(F)(F)F)cc1
inactive: outcome [1] | outcome [10] | outcome [4] | outcome [3] | outcome [7] | max activity [8] 14.3% [at 0.26 µM, active compounds read low] | outcome [5] | outcome [6] | outcome [9]

Cc1ccc(S(=O)(=O)Nc2ccc3c(c2)C(=O)N([C@@H](C)CO)C[C@@H](C)[C@@H](CN(C)C)OCCCC[C@H](C)O3)cc1
inactive: outcome [1] | outcome [10] | outcome [4] | outcome [3] | outcome [7] | max activity [8] 20.9% [at 0.26 µM, active compounds read low] | outcome [5] | outcome [6] | outcome [9]

Nc1nc(Sc2ccc([N+](=O)[O-])c3nonc23)c2[nH]cnc2n1
inactive: outcome [2]

O=C(NCc1ccco1)C1CCCN(S(=O)(=O)c2ccc(Br)cc2)C1 (configuration not stated)
inactive: outcome [1] | outcome [4] | outcome [3]

O=S(=O)(NCC1CCCO1)c1cnc(Cl)c(Br)c1 (configuration not stated)
inactive: outcome [1] | outcome [4] | outcome [3]

C=CCn1c(C)cc(C2=NNC(=NCC)SC2)c1C
inactive: outcome [2]

Nc1ncnc2c(C3OC(CO)C(O)C3O)c[nH]c12 (configuration not stated)
inactive: outcome [2]
